Results taken from PubChem BioAssay (Tox21).
Results filed as inconclusive are left out. Calls of active or inactive are those of the source. Unless noted, calls follow the shape of the full dose curve.

What was measured:
[1] = Nuclear factor erythroid 2-related factor 2/antioxidant responsive element (Nrf2/ARE) small molecule agonists: qHTS cell viability counter screen in human keratinocytes (AID 1919968; active = well fitted curve in the direction sought with a large enough effect in the repeat runs; an effect the other way counts as inactive or inconclusive; also: nearly all actives have a fitted effect of over 55% in size)
Outline: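 Cytotoxicity was multiplexed with the Nrf2/ARE luciferase assay in the same wells. Stably transfected HaCaT keratinocytes were treated with test compounds for 23 h at 37 C. Cell viability was then measured by CellTiter-Fluor fluorescence.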

[2] = target: Gonadotropin-releasing hormone receptor (Homo sapiens) (UniProt P30968); test: Human gonadotropin-releasing hormone receptor (GnRHR) small molecule agonists, calcium flux assay in GnRHR-HEK293 cells (AID 1920063); also: nearly all actives have a fitted effect of over 35% in size
Outline: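 Agonist activity was measured as intracellular calcium flux in HEK293 cells engineered to stably express human GnRHR. After dye loading for 1 hour at 37 C, compounds in DMSO were added and fluorescence was followed for 3 minutes.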

[3] = target: KiSS-1 receptor (Homo sapiens) (UniProt Q969F8); test: Human kisspeptin (KISS1R) small molecule agonists, calcium flux assay in KISS1R-HEK293 cells (AID 1920064; active = well fitted curve in the direction sought with a large enough effect in the repeat runs; an effect the other way counts as inactive or inconclusive)
Outline: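 Agonist activity is monitored as intracellular calcium rise in engineered HEK293 cells carrying human KISS1R. Cells are dye-loaded for 1 h at 37 C before compound addition, and fluorescence is recorded for 3 min.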

[4] = G protein-coupled receptor (GPCR) small molecule agonists, calcium flux assay: HEK293 wild type cell line counter screen (AID 1920065)
Outline: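 Seed cells, incubate 18 h (37 C, 5% CO2); add calcium dye, 1 h at 37 C; pin-transfer compounds, ATP control or DMSO; read fluorescence 480/540 nm each second for 3 min.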

[5] = p53 small molecule agonists, cell-based qHTS assay with rat liver microsomes (AID 1963578)
Outline: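 Rat liver microsome activation: microsomes 0.5 mg/mL, NADPH 0.5 mg/mL final; p53RE-bla cells, 16 h 37 C; LiveBLAzer readout, 2 h RT dark.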

[6] = p53 small molecule agonists, cell-based qHTS assay with rat liver microsomes: qHTS cell viability counter screen (AID 1963580); also: nearly all actives have a fitted effect of over 45% in size
Outline: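 After the beta-lactamase ratio was read, CellTiter-Glo was added to the same wells and luminescence measured at 30 min; cells had been treated 16 h at 37 C with compounds, rat liver microsomes and NADPH (0.5 mg/mL final each).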

[7] = p53 small molecule agonists, cell-based qHTS assay: qHTS cell viability counter screen (AID 1963581); also: nearly all actives have a fitted effect of over 45% in size
Outline: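 Viability was counter-screened in parallel with the p53 agonist reporter by measuring intracellular ATP luminescence in the same HCT-116 p53RE-bla wells after 16 h compound treatment at 37 C.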

[8] = target: Muscarinic acetylcholine receptor M1 (Homo sapiens) (UniProt P11229); test: Cholinergic receptor muscarinic 1 (CHRM1) small molecule agonists, cell-based qHTS assay (AID 1963589); also: nearly all actives have a fitted effect of over 35% in size
Outline: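 Cells were plated and incubated 18 h at 37 C/5% CO2, loaded with calcium dye for 1 h at 37 C, then treated with compounds in DMSO. Fluorescence was recorded kinetically at 1 sec intervals.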

[9] = target: D(2) dopamine receptor (Homo sapiens) (UniProt P14416); test: Dopamine D2 receptor (DRD2) small molecule antagonists, cell-based qHTS assay (AID 1963595; active = well fitted inhibition curve with a large enough effect in the signal ratio in the repeat runs, with a control signal flat; the % refers to the signal ratio)
Outline: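 HEK293 cells stably expressing DRD2 were preincubated with 0.1 mM Ro20-1724, then with compound for 10 min at room temperature. Cells were stimulated with 200 nM NKH477 plus 12 nM quinpirole for 30 min, and cAMP was read by HTRF.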

[10] = p53 small molecule agonists, cell-based qHTS assay with human liver microsomes: qHTS cell viability counter screen (AID 1963579); also: nearly all actives have a fitted effect of over 45% in size
Outline: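 Luminescent CellTiter-Glo read-out, 30 min at room temperature, gauged cytotoxicity in p53RE-bla cells exposed 16 h at 37 C to DMSO-dissolved compounds with metabolic activation by human liver microsomes and NADPH, each 0.5 mg/mL final.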

[11] = target: 5-hydroxytryptamine receptor 2A (Homo sapiens) (UniProt P28223); test: 5-hydroxytryptamine receptor 2A (HTR2A) small molecule antagonists, cell-based qHTS assay (AID 1963586); also: nearly all actives have a fitted effect of over 45% in size
Outline: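 CHO cells stably expressing human HTR2A were plated for 18 h at 37 C, then loaded with calcium dye for 1 h. Compounds were preincubated 5 min at room temperature before DOI (4 nM solution) was added. Kinetic fluorescence was read for 3 min.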

[12] = target: 5-hydroxytryptamine receptor 2A (Homo sapiens) (UniProt P28223); test: 5-hydroxytryptamine receptor 2A (HTR2A) small molecule agonists, cell-based qHTS assay (AID 1963587); also: nearly all actives have a fitted effect of over 30% in size
Outline: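 CHO cells stably expressing human HTR2A, plated 18 h, loaded with calcium dye 1 h at 37 C. Agonist mode: compounds added and intracellular calcium fluorescence recorded kinetically for 2 min at 1 sec intervals.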

[13] = target: Muscarinic acetylcholine receptor M1 (Homo sapiens) (UniProt P11229); test: Cholinergic receptor muscarinic 1 (CHRM1) small molecule antagonists, cell-based qHTS assay (AID 1963588); also: nearly all actives have a fitted effect of over 40% in size
Outline: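 Compounds were tested at 15 concentrations in three independent runs. Dye-loaded CHRM1-CHO cells were exposed 5 min at room temperature before stimulation by acetylcholine added at 50nM. Intracellular calcium was read kinetically on FDSS for 3 min.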

[14] = cAMP Responsive Elements (CRE) small molecule agonists, cell-based qHTS assay (AID 1963590)
Outline: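 Cells carrying a CRE-driven beta-lactamase reporter (HEK 293T) are seeded, incubated overnight (18 h), and treated with test compounds for 3 h at 37 C; reporter activity is then detected with a FRET substrate after 2 h at room temperature.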

[15] = cAMP Responsive Elements (CRE) small molecule antagonists, cell-based qHTS assay (AID 1963591; active = well fitted inhibition curve with a large enough effect in the signal ratio in the repeat runs, not every such curve was filed as active; the % refers to the signal ratio)
Outline: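 Cells (CRE-bla HEK 293T, DMEM with 10% dialyzed FBS and 25 mM HEPES) are seeded and incubated 18 h. Compounds are added with NKH477 agonist at 0.25 uM final for 3 h, then FRET substrate for 2 h.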

[16] = target: Beta-2 adrenergic receptor (Homo sapiens) (UniProt P07550); test: Adrenergic beta2 receptor (ADRB2) small molecule antagonists, cell-based qHTS assay (AID 1963592); also: series mostly up to about 92 µM; nearly all actives have a fitted effect of over 50% in size
Outline: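 Assay format: CHO-ADRB2 cells, 18-20hr seeding at 37C/5% CO2, then compound plus 1nM isoproterenol agonist mix for 0.5hr RT. Homogeneous time-resolved fluorescence cAMP detection after 1hr, expressed as 665/615 nm ratio.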

[17] = target: Beta-2 adrenergic receptor (Homo sapiens) (UniProt P07550); test: Adrenergic beta2 receptor (ADRB2) small molecule agonists, cell-based qHTS assay (AID 1963593);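 also: CHO cells stably overexpressing human ADRB2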
Outline: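 CHO cells stably over-expressing ADRB2 were plated overnight at 37C, then dosed with compounds plus a stimulation mix containing 100uM IBMX and 25uM Ro-20-1724 for 0.5hr at room temperature. cAMP was measured by HTRF competition, 1hr.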

[18] = target: D(2) dopamine receptor (Homo sapiens) (UniProt P14416); test: Dopamine D2 receptor (DRD2) small molecule agonists, cell-based qHTS assay (AID 1963594); also: nearly all actives have a fitted effect of over 35% in size
Outline: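 HEK293 cells stably expressing human DRD2, pre-treated with PDE inhibitor Ro20-1724 (0.1 mM final) and compound 10 min at room temperature, then stimulated with NKH477 (200nM […]) for 30 min. cAMP read by HTRF (665/620 nm).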

[19] = p53 small molecule agonists, cell-based qHTS assay (AID 1963582; active = well fitted activation curve with a large enough effect in the signal ratio in the repeat runs, not every such curve was filed as active; the % refers to the signal ratio)
Outline: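 Cells carrying a p53-responsive bla reporter are treated with test compounds for 16 h at 37 C; beta-lactamase activity is then detected with LiveBLAzer B/G FRET substrate after 2 h at room temperature.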
% is scaled to controls: 0 for no effect and ±100 for the full control effect.

Chain of D(2) dopamine receptor (Homo sapiens) (P14416 whole entry, looked up): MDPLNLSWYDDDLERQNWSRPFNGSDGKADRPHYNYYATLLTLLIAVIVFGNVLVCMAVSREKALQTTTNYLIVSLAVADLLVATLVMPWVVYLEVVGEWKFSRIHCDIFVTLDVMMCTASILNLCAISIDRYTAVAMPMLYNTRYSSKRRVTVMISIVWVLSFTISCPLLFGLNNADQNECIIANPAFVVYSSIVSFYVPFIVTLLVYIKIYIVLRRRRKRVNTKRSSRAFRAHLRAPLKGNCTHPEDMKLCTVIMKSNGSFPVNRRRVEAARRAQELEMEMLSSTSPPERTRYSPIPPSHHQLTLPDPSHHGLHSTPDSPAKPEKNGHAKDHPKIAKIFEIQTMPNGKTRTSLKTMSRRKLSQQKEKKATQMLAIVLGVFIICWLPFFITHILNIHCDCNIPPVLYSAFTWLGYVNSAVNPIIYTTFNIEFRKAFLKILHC
Chain of Muscarinic acetylcholine receptor M1 (Homo sapiens) (P11229 whole entry, looked up): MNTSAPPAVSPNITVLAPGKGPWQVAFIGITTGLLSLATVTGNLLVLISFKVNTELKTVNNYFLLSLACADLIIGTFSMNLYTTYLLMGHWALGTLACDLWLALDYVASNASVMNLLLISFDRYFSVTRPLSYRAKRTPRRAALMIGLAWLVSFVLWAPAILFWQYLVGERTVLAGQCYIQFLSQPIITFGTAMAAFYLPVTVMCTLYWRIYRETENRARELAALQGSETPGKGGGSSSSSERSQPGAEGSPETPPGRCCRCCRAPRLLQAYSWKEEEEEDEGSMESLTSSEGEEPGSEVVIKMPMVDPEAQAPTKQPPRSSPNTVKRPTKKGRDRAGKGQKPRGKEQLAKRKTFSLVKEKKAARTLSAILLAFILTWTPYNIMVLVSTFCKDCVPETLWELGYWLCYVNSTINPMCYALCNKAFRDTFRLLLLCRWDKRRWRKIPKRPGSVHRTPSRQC
Chain of KiSS-1 receptor (Homo sapiens) (Q969F8 whole entry, looked up): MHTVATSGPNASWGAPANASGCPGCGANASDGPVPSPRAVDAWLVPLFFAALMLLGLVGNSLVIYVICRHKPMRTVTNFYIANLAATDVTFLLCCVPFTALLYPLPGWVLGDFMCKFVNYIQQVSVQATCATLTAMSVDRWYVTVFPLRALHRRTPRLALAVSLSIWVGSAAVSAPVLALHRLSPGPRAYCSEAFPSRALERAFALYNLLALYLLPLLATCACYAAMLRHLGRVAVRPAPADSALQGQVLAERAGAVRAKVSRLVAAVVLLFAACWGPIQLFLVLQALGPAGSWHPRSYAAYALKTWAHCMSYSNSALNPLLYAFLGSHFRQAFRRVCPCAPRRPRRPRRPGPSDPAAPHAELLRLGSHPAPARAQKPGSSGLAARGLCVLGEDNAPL
Chain of Beta-2 adrenergic receptor (Homo sapiens) (P07550 whole entry, looked up): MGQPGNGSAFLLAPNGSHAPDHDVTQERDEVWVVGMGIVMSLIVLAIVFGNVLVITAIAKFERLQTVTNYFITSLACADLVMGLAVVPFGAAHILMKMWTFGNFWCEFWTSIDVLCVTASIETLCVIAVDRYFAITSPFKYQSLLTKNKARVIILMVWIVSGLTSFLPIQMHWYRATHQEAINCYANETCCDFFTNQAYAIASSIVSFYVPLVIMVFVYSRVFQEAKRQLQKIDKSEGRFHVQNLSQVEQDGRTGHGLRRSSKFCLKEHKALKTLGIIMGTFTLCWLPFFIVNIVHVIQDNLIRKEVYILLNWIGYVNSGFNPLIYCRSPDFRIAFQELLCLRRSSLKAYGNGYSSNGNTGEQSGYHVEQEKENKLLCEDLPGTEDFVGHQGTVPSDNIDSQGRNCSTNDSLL
Chain of 5-hydroxytryptamine receptor 2A (Homo sapiens) (P28223 whole entry, looked up): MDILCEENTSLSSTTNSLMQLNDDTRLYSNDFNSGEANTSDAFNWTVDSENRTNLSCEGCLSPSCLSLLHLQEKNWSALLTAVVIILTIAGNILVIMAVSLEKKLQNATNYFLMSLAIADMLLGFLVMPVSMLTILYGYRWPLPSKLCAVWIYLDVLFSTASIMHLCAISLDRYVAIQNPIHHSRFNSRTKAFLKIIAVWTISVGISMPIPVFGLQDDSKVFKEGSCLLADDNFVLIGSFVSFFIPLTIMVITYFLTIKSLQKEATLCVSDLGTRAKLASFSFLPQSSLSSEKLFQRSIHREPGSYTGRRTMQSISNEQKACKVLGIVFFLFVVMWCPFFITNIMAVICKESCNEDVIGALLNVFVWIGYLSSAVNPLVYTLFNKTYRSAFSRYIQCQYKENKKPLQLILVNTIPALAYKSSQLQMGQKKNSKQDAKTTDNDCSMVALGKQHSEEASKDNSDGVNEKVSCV
Chain of Gonadotropin-releasing hormone receptor (Homo sapiens) (P30968 whole entry, looked up): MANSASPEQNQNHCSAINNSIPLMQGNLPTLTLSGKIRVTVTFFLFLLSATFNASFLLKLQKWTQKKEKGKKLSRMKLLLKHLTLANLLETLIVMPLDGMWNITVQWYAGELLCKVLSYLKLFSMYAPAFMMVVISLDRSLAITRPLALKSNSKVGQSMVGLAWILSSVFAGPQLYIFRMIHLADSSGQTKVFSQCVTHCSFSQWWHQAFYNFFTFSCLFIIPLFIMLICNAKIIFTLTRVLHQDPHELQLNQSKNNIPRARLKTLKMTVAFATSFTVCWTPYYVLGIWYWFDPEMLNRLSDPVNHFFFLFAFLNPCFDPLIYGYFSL

O=C(NO)c1ccccc1
inactive: Potency [1] | Potency [2] | Potency [3] | Potency [4] | Potency [5] | Potency [6] | Potency [7] | Potency [8] | Potency [9]

N#CCCOCCOCCC#N
inactive: Potency [1] | Potency [2] | Potency [3] | Potency [4] | Potency [10] | Potency [6] | Potency [7] | Potency [11] | Potency [12] | Potency [13] | Potency [8] | Potency [14] | Potency [15] | Potency [16] | Potency [17] | Potency [18] | Potency [9]

CN(C)C(C)(C)CO
inactive: Potency [1] | Potency [2] | Potency [3] | Potency [4] | Potency [10] | Potency [6] | Potency [7] | Potency [11] | Potency [12] | Potency [13] | Potency [8] | Potency [14] | Potency [15] | Potency [16] | Potency [17] | Potency [18] | Potency [9]

CCCCN1C[C@H](O)[C@@H](O)[C@H](O)[C@H]1CO
inactive: Potency [1] | Potency [2] | Potency [3] | Potency [4] | Potency [10] | Potency [6] | Potency [7] | Potency [11] | Potency [12] | Potency [13] | Potency [8] | Potency [14] | Potency [15] | Potency [16] | Potency [17] | Potency [18] | Potency [9]

CCC(C)[O-].CCC(C)[O-].CCOC(=O)/C=C(/C)[O-].[Al+3]
inactive: Potency [1] | Potency [2] | Potency [3] | Potency [4] | Potency [10] | Potency [6] | Potency [7] | Potency [11] | Potency [12] | Potency [13] | Potency [8] | Potency [14] | Potency [15] | Potency [16] | Potency [18] | Potency [9]

N#CCCOCCC#N
inactive: Potency [1] | Potency [2] | Potency [3] | Potency [4] | Potency [10] | Potency [6] | Potency [7] | Potency [19] | Potency [11] | Potency [12] | Potency [13] | Potency [8] | Potency [14] | Potency [15] | Potency [16] | Potency [18] | Potency [9]

CCN(C(=O)N(CC)c1ccccc1)c1ccccc1
inactive: Potency [1] | Potency [2] | Potency [3] | Potency [4] | Potency [10] | Potency [6] | Potency [7] | Potency [11] | Potency [12] | Potency [13] | Potency [8] | Potency [16] | Potency [18]

Nc1nc(Cl)cc(Cl)n1
inactive: Potency [1] | Potency [2] | Potency [3] | Potency [4] | Potency [10] | Potency [6] | Potency [7] | Potency [11] | Potency [12] | Potency [13] | Potency [8] | Potency [16] | Potency [18] | Potency [9]

CC(=O)Nc1ccc(S(=O)(=O)Cl)cc1
inactive: Potency [1] | Potency [2] | Potency [3] | Potency [4] | Potency [10] | Potency [6] | Potency [7] | Potency [11] | Potency [12] | Potency [13] | Potency [8] | Potency [14] | Potency [15] | Potency [16] | Potency [17] | Potency [18] | Potency [9]

C[C@H]1COc2c(C3(N)CC3)c(F)cc3c(=O)c(C(=O)O)cn1c23
inactive: Potency [1] | Potency [2] | Potency [3] | Potency [4] | Potency [10] | Potency [6] | Potency [7] | Potency [11] | Potency [12] | Potency [13] | Potency [8] | Potency [16] | Potency [18] | Potency [9]

CC(O)CN (centres undefined)
inactive: Potency [1] | Potency [2] | Potency [3] | Potency [4] | Potency [10] | Potency [6] | Potency [7] | Potency [11] | Potency [12] | Potency [13] | Potency [8] | Potency [14] | Potency [15] | Potency [17] | Potency [18] | Potency [9]

c1ccc(-c2ccc(-c3ccccc3)cc2)cc1
inactive: activity change, negative = cytotoxicity [1] 1.35% [at 19 µM] | activity change [2] 1.83% [at 11.8 µM, stronger effect = higher value] | activation [3] 1.85% [at 15.8 µM] | activation [4] 0.1% [at 11.8 µM] | activity change, negative = cytotoxicity [10] 5.03% [at 13.5 µM] | activity change, negative = cytotoxicity [6] -3.67% [at 13.5 µM] | activity change, negative = cytotoxicity [7] -12.2% [at 13.5 µM] | activity, negative = inhibition [11] -2.25% [at 12.7 µM] | activation [12] 13.6% [at 15.9 µM] | activity, negative = inhibition [13] 9.45% [at 12.6 µM] | activation [8] 0.405% [at 15.8 µM] | activation [14] -0.166% [at 19 µM] | activity change, negative = inhibition [15] -3.34% [at 18.9 µM] | activity change, negative = inhibition [16] 0.791% [at 19 µM] | activation [17] 7.35% [at 19 µM] | activation [18] 2.85% [at 19 µM] | activity change, negative = inhibition [9] 0.516% [at 18.9 µM]

ClCCOCCOCCCl
inactive: Potency [1] | Potency [2] | Potency [3] | Potency [4] | Potency [5] | Potency [7] | Potency [19] | Potency [11] | Potency [12] | Potency [13] | Potency [8] | Potency [14] | Potency [16] | Potency [17] | Potency [18] | Potency [9]

COC(=O)c1cc(Cl)cc(Cl)c1
inactive: Potency [1] | Potency [2] | Potency [3] | Potency [4] | Potency [10] | Potency [6] | Potency [7] | Potency [11] | Potency [12] | Potency [13] | Potency [8] | Potency [16] | Potency [18] | Potency [9]

Brc1cc(Br)c(Oc2cc(Br)c(Br)cc2Br)cc1Br
inactive: Potency [1] | Potency [2] | Potency [3] | Potency [4] | Potency [10] | Potency [6] | Potency [7] | Potency [11] | Potency [12] | Potency [8] | Potency [14] | Potency [15] | Potency [16] | Potency [18]

CCCCOCCOCCOCCOCCO
inactive: Potency [1] | Potency [2] | Potency [3] | Potency [4] | Potency [10] | Potency [6] | Potency [7] | Potency [11] | Potency [12] | Potency [13] | Potency [8] | Potency [14] | Potency [15] | Potency [16] | Potency [18] | Potency [9]
